We go through 43 sequences from paper PMC10726135, “HNF4α isoforms regulate the circadian balance between carbohydrate and lipid metabolism in the liver”.

The full ranking holds about 18,000 sequences; the median of “log2 normalized intensity” is about 0.36, and the highest 2% start at about 7.3. What follows is part of a selection rich in the highest values, with near analogues and random picks from the rest.

The target in the assay is T1, HNF4alpha8 (COS-7 nuclear extract) (Homo sapiens, UniProt P41235-5 1-452).
T1 sequence: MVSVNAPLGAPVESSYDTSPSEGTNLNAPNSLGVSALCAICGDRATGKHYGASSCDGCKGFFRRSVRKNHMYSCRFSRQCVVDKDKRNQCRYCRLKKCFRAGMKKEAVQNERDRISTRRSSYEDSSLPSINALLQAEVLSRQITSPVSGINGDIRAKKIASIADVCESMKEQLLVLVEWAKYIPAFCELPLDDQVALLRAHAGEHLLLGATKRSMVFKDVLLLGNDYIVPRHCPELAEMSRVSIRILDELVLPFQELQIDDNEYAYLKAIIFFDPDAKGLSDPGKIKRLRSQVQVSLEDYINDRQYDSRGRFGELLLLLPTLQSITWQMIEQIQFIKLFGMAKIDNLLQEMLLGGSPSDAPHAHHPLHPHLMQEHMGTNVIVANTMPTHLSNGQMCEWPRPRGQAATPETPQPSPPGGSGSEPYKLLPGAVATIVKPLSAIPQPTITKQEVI
Briefly: protein-binding microarray; COS-7 nuclear extract on double-stranded Agilent 4x180k PBM; binding buffer, salt, pH and temperature not given in the material; high values mean tight binding. Conditions: chain copies: 2; label: 3' end of strand 1 on the slide; dsDNA, one strand shown. The method, boiled down: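 The binding signal is Agilent software's gProcessedSignal after background correction and normalization. Arrays were a custom Agilent SurePrint G3 4x180k design of double-stranded ~60-nt oligonucleotides with ~44,000 test sequences in quadruplicate, probed with nuclear extracts of COS-7 cells transiently expressing a human HNF4α isoform. Scans were made at 2-µm resolution on an Agilent G2565CA scanner.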
As to “TATCTTGTGACCTTTGACTCATTATCCCCCGCCTAGGGAGATTAGAGTATCGGTCGA”, the binding signal is 7.09 log2 normalized intensity. On to “TACATTGGACAACTGTACTTTGGACTGGGGGCCTAGGGAGATTAGAGTATCGGTCGA”, for which the binding signal turned out to be 6.69 log2 normalized intensity. Take “GCTCCTGTTCCTTTGTTACACTGGCTGCCCGCCTAGGGAGATTAGAGTATCGGTCGA”: the binding signal came to 2.08 log2 normalized intensity. For “CCTGCAAGGACAAAGGTCATGTTTTCAAACGCCTAGGGAGATTAGAGTATCGGTCGA”, the binding signal stood at 6.34 log2 normalized intensity. With “AAAAAAAAAAATTACTGACCCTTGCACTGTGCCTAGGGAGATTAGAGTATCGGTCGA”, the binding signal came to 5.45 log2 normalized intensity. With “GATCAAGAGGAAGATCTTTTTGATGACTTTGCCTAGGGAGATTAGAGTATCGGTCGA”, the binding signal stood at 0.895 log2 normalized intensity. The same measure for “AGTCTGCTCAAGTCTTTTAGAATGTGGATGGCCTAGGGAGATTAGAGTATCGGTCGA”: 1.71 log2 normalized intensity. Take “TTGGACTTTGGTCATCCTTTACTTTCCCAAGCCTAGGGAGATTAGAGTATCGGTCGA”: the binding signal was 6.14 log2 normalized intensity. As for “TTGCCCTTCTTGGATGCCCTTCCCTAACCCGCCTAGGGAGATTAGAGTATCGGTCGA”, the figure is 3.04 log2 normalized intensity; as for “GCAAGGAATTCAACCCTTGTCACTTTCCCTGCCTAGGGAGATTAGAGTATCGGTCGA”, 1.82 log2 normalized intensity. With “CATGTGGTCCTAAGACTAACCTTTGACCATGCCTAGGGAGATTAGAGTATCGGTCGA”, the binding signal was 8.37 log2 normalized intensity. Take “GGCTGCAGAGGTTTCGCAAGGACGTGACCTGCCTAGGGAGATTAGAGTATCGGTCGA”: the binding signal was 3.33 log2 normalized intensity. “TTTGGACCTGGCCTGCGGGGTCAGGCCGTGGCCTAGGGAGATTAGAGTATCGGTCGA”: the binding signal was determined as 2.71 log2 normalized intensity. For “CACGTGCAAAGTACAAAGTACAGAGATGGCGCCTAGGGAGATTAGAGTATCGGTCGA”, the binding signal was found to be 3.78 log2 normalized intensity. Regarding “TACTTAGTGTTTTATGTGTATTTACTTATTGCCTAGGGAGATTAGAGTATCGGTCGA”, the binding signal came to 1.74 log2 normalized intensity. The same measure for “TTCAGCCGCTTTGAGGTCAATGGTAGAAAAGCCTAGGGAGATTAGAGTATCGGTCGA”: 1.85 log2 normalized intensity.

For “AGCATGTTTGGTGACCCGTGACCCTCAGGAGCCTAGGGAGATTAGAGTATCGGTCGA”, the binding signal is 3.82 log2 normalized intensity. With “TTTGGAATTCCCTGCAAGGACAAAGGTCATGCCTAGGGAGATTAGAGTATCGGTCGA”, the binding signal was determined as 7.71 log2 normalized intensity.

“CCATACCTCTTGCGTGTTATCTATGGAACAGCCTAGGGAGATTAGAGTATCGGTCGA”: the binding signal is 1.67 log2 normalized intensity.

For “GGAGAGGATGGGGACAAAGGTCAAGAAAGCGCCTAGGGAGATTAGAGTATCGGTCGA”, the binding signal stood at 6.33 log2 normalized intensity. Regarding “TATTTAGACTCAGCATGTCTTCTGACCTTTGCCTAGGGAGATTAGAGTATCGGTCGA”, the binding signal worked out at 7.33 log2 normalized intensity. Regarding “TCTTTAAGGACCACATCAAAGGTCATCTCTGCCTAGGGAGATTAGAGTATCGGTCGA”, the binding signal was 5.09 log2 normalized intensity.

Take “TCCTAGACCTTTGACCTTTATACCTGTACGGCCTAGGGAGATTAGAGTATCGGTCGA”: the binding signal was 6.76 log2 normalized intensity. The same measure for “TGACAACTGAATGTGACCTTTTGGACCACAGCCTAGGGAGATTAGAGTATCGGTCGA”: 7.4 log2 normalized intensity; for “CTTTGGACTTTTGAACTAAGGCTGGAATGAGCCTAGGGAGATTAGAGTATCGGTCGA”: 3.69 log2 normalized intensity; for “TTCCAGGCTTGTACCTTGACCTTCTCTGTTGCCTAGGGAGATTAGAGTATCGGTCGA”: 6.19 log2 normalized intensity.

For the sequence “GCTAGGTGGCGGGCTGGCTCAGGACAGGTGGCCTAGGGAGATTAGAGTATCGGTCGA”, the binding signal came out at -0.886 log2 normalized intensity. For “GCTAAAAGTTGAATTCTTGACTTTGGACTTGCCTAGGGAGATTAGAGTATCGGTCGA”, the binding signal is 6.55 log2 normalized intensity.

In the case of “TATTCAGTCCCCCATCCCAGAGGTCAAACTGCCTAGGGAGATTAGAGTATCGGTCGA”, the binding signal stood at 5.57 log2 normalized intensity. As for “CTGCGTAACTTACAGTGCACTTTGACCGCTGCCTAGGGAGATTAGAGTATCGGTCGA”, the binding signal is 7.74 log2 normalized intensity. Take “TCACAATGGGGCATGACTTGTTATCACCTGGCCTAGGGAGATTAGAGTATCGGTCGA”: the binding signal amounted to 0.285 log2 normalized intensity. As for “ATGACCTCTTTTAGTAACTGACTTTAACTTGCCTAGGGAGATTAGAGTATCGGTCGA”, the binding signal is 1.03 log2 normalized intensity. The same measure for “TGCCCTCACAGGTTCCAGCATGGACTTCACGCCTAGGGAGATTAGAGTATCGGTCGA”: 3.32 log2 normalized intensity; for “CTTTGCCCCCAGCCTCTCACAGTAGCCCAGGCCTAGGGAGATTAGAGTATCGGTCGA”: 4.72 log2 normalized intensity; for “TTGCACTGTGCTTTGTTTACTTAACCTTTGGCCTAGGGAGATTAGAGTATCGGTCGA”: 4.5 log2 normalized intensity. Consider “TCAGCCTTAACTCAAAAGGCCAAAGTCCAAGCCTAGGGAGATTAGAGTATCGGTCGA”, for which the binding signal was determined as 9.11 log2 normalized intensity.

As to “ACTTAAAAGAAGCTACTAGCAAATCTGCCCGCCTAGGGAGATTAGAGTATCGGTCGA”, the binding signal was -0.288 log2 normalized intensity.

In the case of “AGATTCTGCAAACCTATTAATATATTCATAGCCTAGGGAGATTAGAGTATCGGTCGA”, the binding signal is -0.929 log2 normalized intensity. As to “CCTAAAATTGACCTTTGATCACTCATGGGCGCCTAGGGAGATTAGAGTATCGGTCGA”, the binding signal was determined as 8.68 log2 normalized intensity. As for “CAGCTTTGAAGTGCTTCCTGTGTATTTCTTGCCTAGGGAGATTAGAGTATCGGTCGA”, the figure is 1.27 log2 normalized intensity; as for “AATGTTTGTAGGGACTTTGACCCCTAAAACGCCTAGGGAGATTAGAGTATCGGTCGA”, 9.59 log2 normalized intensity. Regarding “TTTAAAAACTTATCTTGTGACCTTTGACTCGCCTAGGGAGATTAGAGTATCGGTCGA”, the binding signal was found to be 8.96 log2 normalized intensity. For the sequence “TTACTCATGTGGTCCTAAGACTAACCTTTGGCCTAGGGAGATTAGAGTATCGGTCGA”, the binding signal was 4.06 log2 normalized intensity.
